aDG glyco act – alpha-DG glycosylation activation | Pro5-aDG cells, alpha-DG glycosylation AlphaScreen (IIH6); 0% Pro5, 100% B10-LARGE cell signal | activation, % at 10 µM | 360,000 tested, 0.22% active | AID 624168;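 active means activation of at least 8% versus controls, or a plate z-score of at least 8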;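 further: Pro5 are CHO cells carrying HIG-tagged alpha-DG that lacks glycosylation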
ZTA DNA inh – blocks Epstein-Barr virus ZTA, an EBNA-1 counter-screen. P03206. 320,000 tested, 0.15% active. inhibition, % at 11 µM. ZTA-DNA binding, fluorescence polarization; in the data active means inhibition above about 33%
Target sequence (P03206 whole entry, looked up): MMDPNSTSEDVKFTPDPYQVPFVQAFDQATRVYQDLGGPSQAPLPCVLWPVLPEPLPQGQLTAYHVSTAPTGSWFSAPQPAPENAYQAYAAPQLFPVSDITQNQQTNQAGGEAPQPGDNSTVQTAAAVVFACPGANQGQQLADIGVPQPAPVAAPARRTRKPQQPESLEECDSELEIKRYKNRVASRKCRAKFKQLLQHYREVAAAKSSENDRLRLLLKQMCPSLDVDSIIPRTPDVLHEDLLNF
p47phox inh – inhibitors of human p47phox binding; P14598; p47phox/p22phox peptide binding, fluorescence polarization, 2 h; inhibition, % at 24.7 µM; 220,000 tested, 0.53% active;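 active means inhibition above about 30%, limit read from the data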
EBNA-1 inhibitor – blocks EBNA-1 binding to DNA | 300,000 tested, 0.34% active | EBNA-1 DNA binding, fluorescence polarization | inhibition, % at 14.8 µM; in the data active means inhibition above about 28%
NR1D1 modulator – modulates human Rev-erb alpha binding to DNA; 370,000 tested, 0.79% active; P20393; activity, % at 10 µM; AID 1259318; Rev-erbα–FITC-DNA binding, fluorescence polarization, 90 min;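 active means activity above about 14%, limit read from the data; passing the limit was not always enough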
PG9 binder – PG9 antibody binding by small molecule. TR-FRET gp120-PG9 antibody binding. inhibition, % at 6.7 µM. 360,000 tested, 0.43% active. AID 624416; in the data active means inhibition above about 8.5%
aDG glyco conf – alpha-DG glycosylation activation, confirmation. shares compounds with aDG glyco act. Pro5-aDG cells, IIH6 AlphaLISA; scaled to LARGE-overexpressing B10 cells as 100%. activation, % at 10 µM (by protocol). 600 tested, 17% active;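 active means activation of at least 7% in one or more replicates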;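 further: cells exposed to compound for two days before detection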
Of the large screens only hits and unclear results are named; the others gave an inactive call (follow-up assays come after a bar, where shown). A selection: hits, their analogues and other compounds. The true share with any hit is near 1.9%.

COc1cc(-c2ccc(NC(=O)CN3CCC(C)CC3)c(OC)c2)ccc1NC(=O)CN1CCC(C)CC1	aDG glyco act 18 (no result: ZTA DNA inh, EBNA-1 inhibitor) | aDG glyco conf 4.0
O=C(Nc1ccccc1)c1ccccc1OCc1ccc(F)cc1	aDG glyco act 3.8 (no result: p47phox inh) | aDG glyco conf inactive
CC(C)c1ccc(Nc2nc(Cl)nc(NCc3ccco3)n2)cc1	none
C=CCN1[C@H](C)COc2cccc(F)c2S1(=O)=O	none (no result: aDG glyco act, ZTA DNA inh, p47phox inh, EBNA-1 inhibitor, PG9 binder)
Cn1c(SCc2cccc([N+](=O)[O-])c2)nc2ccccc2c1=O	aDG glyco act 2.6 (no result: p47phox inh, EBNA-1 inhibitor) | aDG glyco conf inactive
C[C@@H]1O[C@@H](OC[C@H]2OC(Oc3c(-c4ccc(OCCO)c(OCCO)c4)oc4cc(OCCO)cc(O)c4c3=O)[C@H](O)[C@@H](O)[C@@H]2O)[C@H](O)[C@H](O)[C@H]1O (stereo not given in full)	none (no result: aDG glyco act, ZTA DNA inh, p47phox inh, EBNA-1 inhibitor, PG9 binder)
Cc1cc(-c2csc(NC(=O)c3ccc(S(=O)(=O)N(C)C)cc3)n2)c(C)n1-c1ccccc1	aDG glyco act 9.4 | aDG glyco conf inactive
O=C(Nc1ccc(N2CCCCCC2)cc1)c1cccc(S(=O)(=O)N2CCOCC2)c1	aDG glyco act 2.8 (no result: p47phox inh, EBNA-1 inhibitor) | aDG glyco conf inactive
COC(=O)[C@H](C(C)C)N(Cc1cn(Cc2ccc(C)cc2)nn1)S(=O)(=O)c1ccc(F)cc1Br	none (no result: aDG glyco act, ZTA DNA inh, p47phox inh, EBNA-1 inhibitor, PG9 binder)
c1ccc(-c2nc(-n3nc4ccccc4n3)nc3ccccc23)cc1	none
Cc1ccccc1Cn1cc(CN2[C@@H](CC(C)C)COc3cccc(F)c3S2(=O)=O)nn1	none (no result: aDG glyco act, ZTA DNA inh, p47phox inh, EBNA-1 inhibitor, PG9 binder)
COc1ccc(S(=O)(=O)N2CCN(C(=O)CSc3nc4ccccc4nc3N3CCCCC3)CC2)cc1	none (no result: aDG glyco act, ZTA DNA inh, p47phox inh, EBNA-1 inhibitor, PG9 binder)
O=C1C(=O)N(CCS(=O)(=O)c2ccccc2)c2ccc(F)cc21	aDG glyco act 7.6 (no result: p47phox inh) | aDG glyco conf 5.4
Cc1cc(C)c(S(=O)(=O)O)c(C)n1	aDG glyco act 6.9 | aDG glyco conf inactive
c1ccc2c(-c3cc(C4CCNCC4)[nH]n3)cccc2c1	aDG glyco act 14 | aDG glyco conf 6.4
N#CCC[C@@H]1CC[C@]2(CCCN(C(=O)c3cccnc3)C2)O1	none (no result: aDG glyco act, ZTA DNA inh, p47phox inh, EBNA-1 inhibitor, PG9 binder)
COc1ccccc1CCNC(=O)c1cc(-c2ccccn2)nc2ccc(Br)cc12	none (no result: aDG glyco act, NR1D1 modulator, PG9 binder)
CCN(CC)S(=O)(=O)c1ccc(C)c(NC(=S)N2CCN(C/C=C/c3ccccc3)CC2)c1	aDG glyco act 8.6 | aDG glyco conf inactive
O=C(N/N=C/c1ccc(OC(F)F)cc1)c1ccc(CSc2nc3ccccc3[nH]2)cc1	none
CC1CN(c2nc3ccccc3nc2SCC(=O)N2CCN(S(=O)(=O)c3ccccc3)CC2)CC(C)O1 (stereo not given)	none (no result: aDG glyco act, ZTA DNA inh, p47phox inh, EBNA-1 inhibitor, PG9 binder)
CC(C)(C)c1ccc(-n2ncc3c2CCCC3NC(=O)C2(C(N)=O)CC2)cc1 (stereo not given)	aDG glyco act 9.6 (no result: p47phox inh) | aDG glyco conf inactive
Nn1cc(-c2ccccc2)nc1SCC(=O)NC1CCS(=O)(=O)C1 (stereo not given)	aDG glyco act 6.9 | aDG glyco conf inactive
COc1ccc(CNCCC(c2ccccc2)c2ccc3c(c2)OCO3)cc1 (stereo not given)	aDG glyco act 3.9 | aDG glyco conf inactive
O=C(Nc1ccc(Br)cc1)c1ccc(F)c(S(=O)(=O)N2CCN(c3ccccn3)CC2)c1	aDG glyco act 8.5 | aDG glyco conf inactive
CC(C)Cc1cc(CN2CCC(CO)(Cc3cccc(C(F)(F)F)c3)CC2)[nH]n1	aDG glyco act 10.0, p47phox inh active | aDG glyco conf inactive
Cc1c(Br)c([N+](=O)[O-])nn1CC(=O)N1CCCc2ccccc21	aDG glyco act 4.4 | aDG glyco conf inactive
Cc1ccc2nc(NC(=O)CSc3ncnc4c3oc3ccccc34)sc2c1	none (no result: ZTA DNA inh, EBNA-1 inhibitor)
COc1ccc(Oc2c(Cl)cnn(-c3ccc(C(C)C)c(C)c3)c2=O)cc1	none (no result: aDG glyco act, ZTA DNA inh, p47phox inh, EBNA-1 inhibitor, PG9 binder)
CCOC(=O)C1=C(C)OC(N)=C(C#N)C1c1ccc(OC)c(C)c1OC (stereo not given)	aDG glyco act 9.7 | aDG glyco conf inactive
O=C(CNC(=O)c1ccccc1Cl)N/N=C/c1ccc([N+](=O)[O-])s1	aDG glyco act 12 | aDG glyco conf 6.5
Cc1cc(OC(=O)c2c(C)cc(OC(=O)c3c(C)cc(O)cc3O)cc2O)cc(O)c1C(=O)O	aDG glyco act 6.1 (no result: p47phox inh) | aDG glyco conf inactive
COc1cc(OC)cc(C(=O)Nc2cccc(N3CCCC3)c2)c1	aDG glyco act 3.7 | aDG glyco conf inactive

From PubChem BioAssay
